Source: PubChem BioAssay AID2314 (National Center for Advancing Translational Sciences (NCATS), 2010)
In all, about 300,000 compounds went through this assay and about 37,000 (12%) were called active. The full list was thinned out, with actives kept by preference. Unmarked numbers belong to inactive results. Cut-off read from the data, not from the text of the source: active = max response mostly above about 13% (no sharp cut-off); inactive = mostly below about 14%.

Experiment: Cycloheximide Counterscreen for Small Molecule Inhibitors of Shiga Toxin; note: read at 38.3 µM for the half of the compounds with a filed dose; 0% is about no effect
Conditions: cell reporter, cycloheximide protein synthesis inhibition counterscreen; stronger effect = higher value

Row | SMILES | max response
1 | O=C(c1ccccc1F)N(Cc1ccccc1)Cc1ccccc1 | -2.08%
2 | Cc1cc(=O)oc2c1ccc1ccccc12 | 0.801%
3 | COc1ccc(C(=O)CSc2nnnn2C)c(OC)c1 | -3.16%
4 | Cc1ccc(NC(=O)CN(C)C(=O)COC(=O)C(C)(C)Oc2ccc(Cl)cc2)cc1 | -3.38%
5 | COc1ccc(COC(=O)c2n[nH]c3ccccc23)cc1F | 67% (active)
6 | COc1ccccc1Oc1ccc(S(=O)(=O)Nc2cccnc2)cc1 | -1.76%
7 | Cc1ccc(N2C(=O)CC(Sc3ncn[nH]3)C2=O)cc1 (centres undefined) | -4.4%
8 | Cc1ccc(-c2nc3ccccc3[nH]2)cc1NC(=O)c1sc2ccccc2c1Cl | -0.874%
9 | CSc1ccccc1C(=O)Nc1cccc(C(C)=O)c1 | 11.9%
10 | O=C(Nc1nccs1)c1cc(S(=O)(=O)N2CCOCC2)c(Cl)cc1Cl | -3.9%
11 | CN(C)CCCCCN(C)Cc1cc2ccccc2o1 | -0.524%
12 | Cc1cc(-c2nnc(CCC(=O)NC(c3ccccc3)c3ccccc3)o2)no1 | 25.2% (active)
13 | Cc1ccc2[nH]cc(CCNC(=O)C3CCCCC3)c2c1 | 0.628%
14 | N#Cc1ccc(Cn2cc(C(=O)c3ccco3)c3ccccc32)cc1 | 21.7%
15 | O=C(N/N=C/c1ccco1)c1ccc(NC(=O)C2CC2)cc1 | 2.6%
16 | c1ccc2c(C[n+]3csc4ccccc43)cccc2c1 | 9.31%
17 | C=CCc1ccccc1OCC(O)CN1CCN(CCO)CC1 (centres undefined) | -1.25%
18 | CCCC(=O)N1c2ccccc2NC2=C(C(=O)CCC2)C1c1ccc(F)cc1 (centres undefined) | -1.45%
19 | CN(C)Cc1c(O)ccc2c(=O)c(-c3ccccc3Cl)coc12 | 1.67%
20 | CNC(=O)[C@]1(C(F)(F)F)C[C@H](CCc2ccccc2)CCCO1 | 3.47%
21 | CCN1CCCC1CNC(=O)c1cc2cc(OC)c(OC)cc2[nH]1 (centres undefined) | -3.29%
22 | O=C(COc1ccc(Cl)cc1)NCCS(=O)(=O)N1CCN(c2ccc(F)cc2)CC1 | -2.81%
23 | COC(=O)c1c(NC(=O)C2CC(C)=C(C)CC2C(=O)O)sc2c1CCCCC2 (centres undefined) | -1.42%
24 | CC(Oc1cccc(NC(=O)c2cccs2)c1)C(=O)c1ccccc1 (centres undefined) | 19.5% (active)
